According to PubChem BioAssay AID1159580 (chemical genetic matrix, 2015):
Hit rate of the full screen: of about 5,500 compounds, about 2,000 (36%) were called active. About 18% were inconclusive and are not listed. No stated cut-off is given here; in the data, active means normalized growth mostly below about 0.91 (no sharp cut-off); inconclusive means no clear call, values can overlap the other calls; inactive means mostly above about 0.92. The list shows a part of the results.

Experiment: chemical genetic growth profiling, strain panel (AID 1159580);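 further: tested at 20 µM; growth read once vehicle control cultures reached saturation at 30 °C; 1 = growth at the plate median or of vehicle wells; lower values mean less growth of the strain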
Conditions: growth OD

Measured: normalized growth

CC(=O)O.CC(=O)O.[Cd]
active: S. cerevisiae deletion strains, locus YJR043C, strain POL32, active compounds read low 0.298 | S. cerevisiae deletion strains, locus YJR075W, strain HOC1, active compounds read low 0.202 | S. cerevisiae deletion strains, locus YKL009W, strain mrt4, active compounds read low 0.639 | S. cerevisiae deletion strains, locus YKL068W, active compounds read low 0.651 | S. cerevisiae deletion strains, locus YKL085W, strain MDH1 (second series), active compounds read low 0.372 | S. cerevisiae deletion strains, locus YKL085W, strain MDH1, active compounds read low 0.372 | S. cerevisiae deletion strains, locus YKL160W, strain elf1, active compounds read low 0.533 | S. cerevisiae deletion strains, locus YKL190W, strain CNB1, active compounds read low 0.125 | S. cerevisiae deletion strains, locus YKR001C, strain vps1, active compounds read low 0.12 | S. cerevisiae deletion strains, locus YKR026C, strain gcn3, active compounds read low 0.82 | S. cerevisiae deletion strains, locus YKR091W, strain srl3, active compounds read low 0.793 | S. cerevisiae deletion strains, locus YLL001W, strain dnm1, active compounds read low 0.68 | S. cerevisiae deletion strains, locus YLL026W, active compounds read low 0.603 | S. cerevisiae deletion strains, locus YLL041C, strain sdh2, active compounds read low 0.785 | S. cerevisiae deletion strains, locus YLR027C, strain aat2, active compounds read low 0.664 | S. cerevisiae deletion strains, locus YLR039C, strain RIC1, active compounds read low 0.166 | S. cerevisiae deletion strains, locus YLR058C, strain SHM2, active compounds read low 0.154 | S. cerevisiae deletion strains, locus YLR102C, strain apc9, active compounds read low 0.464 | S. cerevisiae deletion strains, locus YLR221C, strain rsa3, active compounds read low 0.669 | S. cerevisiae deletion strains, locus YLR258W, strain gsy2, active compounds read low 0.698 | S. cerevisiae deletion strains, locus YLR262C, strain YPT6 (second series), active compounds read low 0.403 | S. cerevisiae deletion strains, locus YLR262C, strain YPT6, active compounds read low 0.133 | S. cerevisiae deletion strains, locus YLR268W, strain sec22, active compounds read low 0.158 | S. cerevisiae deletion strains, locus YLR320W, strain mms22, active compounds read low 0.696 | S. cerevisiae deletion strains, locus YLR330W, strain CHS5, active compounds read low 0.811 | S. cerevisiae deletion strains, locus YLR342W, strain FKS1 (second series), active compounds read low 0.311 | S. cerevisiae deletion strains, locus YLR342W, strain FKS1, active compounds read low 0.862 | S. cerevisiae deletion strains, locus YLR357W, strain rsc2, active compounds read low 0.522 | S. cerevisiae deletion strains, locus YLR370C, strain arc18, active compounds read low 0.313 | S. cerevisiae deletion strains, locus YLR371W, strain rom2, active compounds read low 0.188 | S. cerevisiae deletion strains, locus YLR384C, strain iki3, active compounds read low 0.804 | S. cerevisiae deletion strains, locus YLR418C, strain cdc73, active compounds read low 0.175 | S. cerevisiae deletion strains, locus YML016C, strain PPZ1, active compounds read low 0.224 | S. cerevisiae deletion strains, locus YML032C, strain rad52, active compounds read low 0.313 | S. cerevisiae deletion strains, locus YML120C, strain ndi1, active compounds read low 0.695 | S. cerevisiae deletion strains, locus YML124C, strain tub3, active compounds read low 0.304 | S. cerevisiae deletion strains, locus YMR058W, strain fet3, active compounds read low 0.0708 | S. cerevisiae deletion strains, locus YMR078C, strain ctf18, active compounds read low 0.462 | S. cerevisiae deletion strains, locus YMR125W, strain sto1, active compounds read low 0.87 | S. cerevisiae deletion strains, locus YMR129W, active compounds read low 0.802 | S. cerevisiae deletion strains, locus YMR205C, strain PFK2, active compounds read low 0.675 | S. cerevisiae deletion strains, locus YMR223W, strain ubp8, active compounds read low 0.271 | S. cerevisiae deletion strains, locus YMR231W, strain pep5, active compounds read low 0.179 | S. cerevisiae deletion strains, locus YMR263W, strain SAP30, active compounds read low 0.221 | S. cerevisiae deletion strains, locus YMR307W, strain GAS1, active compounds read low 0.172 | S. cerevisiae deletion strains, locus YNL067W, strain RPL9B, active compounds read low 0.289 | S. cerevisiae deletion strains, locus YNL071W, strain lat1, active compounds read low 0.757 | S. cerevisiae deletion strains, locus YNL128W, strain TEP1, active compounds read low 0.234 | S. cerevisiae deletion strains, locus YNL153C, strain GIM3, active compounds read low 0.468 | S. cerevisiae deletion strains, locus YNL209W, strain ssb2, active compounds read low 0.583 | S. cerevisiae deletion strains, locus YNL233W, strain BNI4, active compounds read low 0.394 | S. cerevisiae deletion strains, locus YNL248C, strain rpa49, active compounds read low 0.765 | S. cerevisiae deletion strains, locus YNL250W, strain rad50, active compounds read low 0.269 | S. cerevisiae deletion strains, locus YNL271C, strain bni1, active compounds read low 0.3 | S. cerevisiae deletion strains, locus YNL298W, strain CLA4, active compounds read low 0.345 | S. cerevisiae deletion strains, locus YNL307C, strain MCK1, active compounds read low 0.124 | S. cerevisiae deletion strains, locus YNL322C, strain KRE1 (second series), active compounds read low 0.547 | S. cerevisiae deletion strains, locus YNL322C, strain KRE1, active compounds read low 0.139 | S. cerevisiae deletion strains, locus YNR049C, strain mso1, active compounds read low 0.819 | S. cerevisiae deletion strains, locus YNR052C, strain pop2, active compounds read low 0.164 | S. cerevisiae deletion strains, locus YOL006C, strain TOP1, active compounds read low 0.153 | S. cerevisiae deletion strains, locus YOL147C, strain pex11, active compounds read low 0.32 | S. cerevisiae deletion strains, locus YOR001W, strain rrp6, active compounds read low 0.752 | S. cerevisiae deletion strains, locus YOR061W, strain CKA2, active compounds read low 0.269 | S. cerevisiae deletion strains, locus YOR069W, strain VPS5, active compounds read low 0.222 | S. cerevisiae deletion strains, locus YOR070C, strain gyp1, active compounds read low 0.669 | S. cerevisiae deletion strains, locus YOR080W, strain dia2, active compounds read low 0.851 | S. cerevisiae deletion strains, locus YOR083W, strain WHI5, active compounds read low 0.59 | S. cerevisiae deletion strains, locus YOR106W, strain vam3, active compounds read low 0.408 | S. cerevisiae deletion strains, locus YOR136W, strain idh2, active compounds read low 0.263 | S. cerevisiae deletion strains, locus YOR144C, strain elg1, active compounds read low 0.461 | S. cerevisiae deletion strains, locus YOR184W, strain ser1, active compounds read low 0.25 | S. cerevisiae deletion strains, locus YOR265W, strain rbl2, active compounds read low 0.769 | S. cerevisiae deletion strains, locus YOR270C, strain vph1, active compounds read low 0.405 | S. cerevisiae deletion strains, locus YOR316C, strain cot1, active compounds read low 0.356 | S. cerevisiae deletion strains, locus YPL051W, strain arl3, active compounds read low 0.207 | S. cerevisiae deletion strains, locus YPL055C, strain LGE1, active compounds read low 0.169 | S. cerevisiae deletion strains, locus YPL078C, strain atp4, active compounds read low 0.707 | S. cerevisiae deletion strains, locus YPL240C, strain hsp82, active compounds read low 0.731 | S. cerevisiae deletion strains, locus YPL241C, strain CIN2, active compounds read low 0.271 | S. cerevisiae deletion strains, locus YPR119W, strain clb2, active compounds read low 0.433 | S. cerevisiae deletion strains, locus YPR141C, strain kar3, active compounds read low 0.418 | S. cerevisiae deletion strains, locus YPR163C, strain tif3, active compounds read low 0.441 | S. cerevisiae deletion strains, locus YPR167C, strain met16, active compounds read low 0.387 | S. cerevisiae deletion strains, strain wtn01, active compounds read low 0.254 | S. cerevisiae strains, strain wild type, active compounds read low 0.13
inactive: S. cerevisiae deletion strains, locus YOL012C, strain htz1 0.261 | S. cerevisiae deletion strains, locus YOR290C, strain snf2, active compounds read low 0.927 | S. cerevisiae deletion strains, locus YPL106C, strain sse1, active compounds read low 1.01
